Compounds with a hit are over-represented: about 1% of the library has one in this group of screens.
Sa ugtP lethal = compounds lethal to S. aureus RN4220 ugtP deletion mutant. OD600 growth, 16 h. growth inhibition, % (test concentration not listed). hit rate 0.54% among 330,000. AID 1259309; in the data active = growth inhibition above about 68%;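 note: plate controls were untreated wells for no effect and antibiotic for full effect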
Mtb hypoxia inh = Mtb hypoxia fluorescent reporter inhibition; M. tuberculosis hypoxia-regulated fluorescent reporter, fluorescence; fluorescence inhibition, % (test concentration not listed); hit rate 0.1% among 300,000; in the data active = fluorescence inhibition mostly above about 23%, no sharp cut-off; inactive = mostly below about 17%
Sa RN4220 lethal = S. aureus RN4220 growth inhibition | OD600, 16 h | inhibition, % (concentration not given with the values) | hit rate 0.33% among 330,000 | AID 1259311; in the data active = inhibition above about 85%;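 note: plate controls were untreated cells for no effect and reference antibiotic for full effect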
SSB-PriA inh = inhibitors of Klebsiella pneumoniae PriA binding to SSB C-terminal tail | AlphaScreen SSBct-PriA binding, biotinylated peptide | inhibition, % at 33 µM | hit rate 0.6% among 430,000 | AID 1272365; in the data active = inhibition mostly above about 37%, no sharp cut-off; inactive = mostly below about 20%;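 note: plate controls were negative control peptide for no effect and reference peptide for full effect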
Mtb betalactam = beta-lactam sensitization of Mtb H37Rv | M. tuberculosis H37Rv growth with meropenem, percent inhibition | inhibition, % at 25 µM | hit rate 0.27% among 330,000 | AID 434955; call rule not given here;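 note: growth measured after seven days incubation then overnight dye step; 0% = bacteria only wells and 100% = bacteria with antibiotic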
* hit, by the source's call; ? = inconclusive; . = no result shown; ! = not confirmed by another sample.

SMILES	Sa ugtP lethal	Mtb hypoxia inh	Sa RN4220 lethal	SSB-PriA inh	Mtb betalactam
COC(=O)c1c(NC(=O)CCCC(=O)O)sc2c1CCC2	-4	3	8	73*	2
O=C(CSc1ccccc1Cl)N1CCC(c2nc3ccccc3s2)CC1	97*	.	96*	-20	92
COc1ccc(C(=O)C(C)OC(=O)CNC(=O)c2ccco2)cc1 (stereo not given)	12	31*	5	8	-4
CC(=O)N1CCN(c2ccc(NC(=O)c3ccc([N+](=O)[O-])o3)cc2Cl)CC1	100*	.	99*	-2	100
C=C(C)CNC(=S)NNC(=O)CCn1c2ccc(Cl)cc2c2cc(Cl)ccc21	43	0	93*	-5	80
CC(=O)c1c(N2CCN(C)CC2)[nH]c(-c2ccccc2)nc1=S	9	.	0	46*	100
CCN1CCN(c2nc3ccc(OC(=O)c4ccc(S(=O)(=O)N5CCOCC5)cc4)cc3s2)CC1	.	.	.	-1	.
CCC(=O)N1CCN(c2ccc(NC(=O)c3ccc([N+](=O)[O-])o3)cc2Cl)CC1	91*	.	99*	-1	.
CCCCCCCCn1c(NS(=O)(=O)c2ccc(C)cc2)c(S(=O)(=O)c2ccc(C)cc2)c2nc3ccccc3nc21	.	.	.	54*	.
CCCCCCCCCCCCCCCC(O)C(N)CO (stereo not given)	100*	4	100*	-14	15
CC(C)C(CN1CCCC1CN1C(N)=NCC1Cc1ccccc1)N1CC(Cc2ccccc2)N(CCc2ccc(Cl)c(Cl)c2)C1=N (stereo not given)	100*	.	101*	.	.
O=C(NCc1n[nH]c(=S)n1-c1ccc(F)cc1)c1ccc([N+](=O)[O-])cc1	.	.	.	3	.
CC(C)[C@H](NC(N)=O)C(=O)NCCc1ccc(Cl)cc1	7	7	1	39*	-10
CS(=O)(=O)c1ccc(Cc2nnc(NC(=O)C3CCN(S(C)(=O)=O)CC3)o2)cc1	.	.	.	-7	.
Oc1ccccc1-c1nc2ccccc2nc1-c1ccccc1	12	-10	5	24	2
N#Cc1c(NC(=O)c2ccccc2Cl)n(Cc2ccccc2)c2nc3ccccc3nc12	.	.	.	53*	15
Cc1cccc(-n2c(/C=C/c3ccc([N+](=O)[O-])o3)nc3ccccc3c2=O)c1	99*	5	69	6	8
O=[N+]([O-])c1cccc(-c2csc(NN=Cc3cccc(O)c3)n2)c1	94*	0	85	-4	.
Oc1ccc(N2CCN(Cc3ccc(OCCCN4CCCCC4)cc3)CC2)cc1	0	8	3	55*	-5
COc1ccc(Cl)cc1NC(=O)CSc1ncc(S(=O)(=O)c2ccc(C)c(C)c2)c(N)n1	.	.	.	1	.
CCCCn1cnc2c(c(-c3ccccc3)c(-c3ccccc3)n2Cc2ccco2)c1=N	0	11	1	7	100
Cc1ccccc1NC(=O)CSc1n[nH]c(-c2ccccn2)n1	-7	2	1	106*	87
CNc1nc(Nc2ccccc2)nc(OCC(F)(F)F)n1	-5	0	3	-6	0
NC(=O)CSc1nccn1-c1cccc(C(F)(F)F)c1	.	.	.	-2	.
Cn1c(=O)c(C(=O)NNC(=O)c2ccc(Br)cc2)c(O)c2ccccc21	100*	13	98*	-8	100
SMILES	Sa ugtP lethal	Mtb hypoxia inh	Sa RN4220 lethal	SSB-PriA inh	Mtb betalactam
CCN1CCN(c2cc(N3CCN(C(=O)c4ccco4)CC3)c3c4c(onc24)-c2ccccc2C3=O)CC1	.	.	.	76*	74
Cc1cc(S(=O)(=O)C(CNC(=O)c2c(F)cccc2Cl)c2cccs2)ccc1F (stereo not given)	.	.	.	8	.
COc1ccc(-c2nc(C#N)c(N3CCc4ccccc4C3)o2)cc1OC	-25	-4	-2	30	98
Cc1ccnc(Nc2ccc(NCCNC(=O)c3c(F)cccc3Cl)nn2)c1	.	.	.	6	.
C=CC[n+]1c(/C=C2\C=Cc3cc(C)ccc3N2CC)ccc2ccccc21	100*	.	100*	.	99
O=C(Cc1ccccc1)N1CCCC(c2nnc(Cc3ccc(F)cc3)o2)C1 (stereo not given)	.	.	.	2	.
COc1ccccc1OCC(=O)NCC(=O)N1CCOC(c2ccccc2)C1 (stereo not given)	.	.	.	-8	.
C=CCOc1c(Br)cc(CNc2ccc(NC(=O)C(C)C)c(OC)c2)cc1OC	-5	16	2	42*	-7
O=C(Cc1ccc(F)cc1)N1CC(N2C(=O)CCC2=O)C1	.	.	.	1	.
CCOc1cccc(/C=C/c2nc3ccccc3[nH]c2=O)c1	.	.	.	-19	.
Cc1ccc(S(=O)(=O)NCc2ccc3[nH]c(C)cc3c2)cc1	3	-4	-6	43*	5
O=C(NN=Cc1c(O)n(C2CCCCC2)c(=S)[nH]c1=O)c1ccccc1	.	.	.	13	.
O=C(CCn1nc(-c2ccccc2)cc1-c1ccccc1)N/N=C\c1ccco1	.	.	.	20	.
O=C(CCc1ccccc1)Nc1nnc(C2CCCCC2)o1	.	.	.	-20	.
O=C(CSc1ccc(-c2cccs2)nn1)NCCc1ccccc1	4	13	-4	-3	-2
O=C(Nc1ccc(-c2ccc3nnc(-c4ccncc4)n3n2)cc1)c1cccnc1Cl	.	.	.	18	.
CCCc1cc(=O)n2[nH]cc(-c3ccc(Cl)cc3)c2n1	99*	-1	99*	-7	98
COC(=O)N1CCC(CNC(=O)c2cc3cccc(OC)c3o2)CC1	.	.	.	-5	.
CCCc1ccc(Oc2c(-c3ccc(O)c(C)c3O)n[nH]c2C)cc1	97*	5	77	6	3
CCc1ccc2nc(N(CCN(C)C)C(=O)c3ccc4ccccc4c3)sc2c1	-6	6	-2	21	?
COc1ccc(OC)c(S(=O)(=O)NCCn2ccnc2-c2ncccn2)c1	.	.	.	91*	.
COc1ccc(/C=C/C(=O)c2c(O)ccc3c(C)cc(=O)oc23)cc1	89*	12	5	-14	75
O=S(=O)(Nc1ccc(-c2ccc3nnc(-c4ccccn4)n3n2)cc1)c1ccccc1F	.	.	.	101*	.
Cn1ccc(C(=O)Nc2nnc(-c3ccno3)o2)n1	.	.	.	16	.
O=C(NCCn1nc(-c2cccs2)cc1C1CC1)c1ccsc1	.	.	.	6	.
SMILES	Sa ugtP lethal	Mtb hypoxia inh	Sa RN4220 lethal	SSB-PriA inh	Mtb betalactam
CCNC(=S)NNC(=O)c1cc(-c2ccc(OC)cc2)nc2ccccc12	1	9	5	-7	57
Cc1cc(NS(=O)(=O)Cc2ccc(C(F)(F)F)cc2)ccc1N1CCCCC1=O	.	.	.	-8	.
Cc1cc(C)n(CC(=O)Nc2nc(CC(N)=O)cs2)n1	.	.	.	-3	.
CCS(=O)(=O)c1ccc(C(=O)N(C[C@H]2CCCO2)c2nc3c(C(F)(F)F)cccc3s2)cc1	.	.	.	-7	.
C=CCOC(=O)C1=C(C)NC(=S)NC1c1ccc(OCc2ccc(F)cc2)c(OC)c1 (stereo not given)	.	.	.	9	.
O=C(Nc1nc(-c2ccccn2)cs1)c1ccc(F)c(S(=O)(=O)N2CCOCC2)c1	-5	6	11	45*	83
O=C(NCC1CCN(C(=O)c2ccoc2)CC1)C(=O)NCC(F)(F)F	.	.	.	-9	.
CCCN1CCCc2cc(CCNS(=O)(=O)c3ccc(NC(=O)C(C)C)cc3)ccc21	.	.	.	60*	.
O=C(Cn1cccc(-c2nc(-c3ccccc3)no2)c1=O)Nc1ccc(Cl)c(C(F)(F)F)c1	.	.	.	-8	.

Compound activity from PubChem BioAssay.
